Assay outcomes deposited in PubChem BioAssay by Sanford-Burnham Center for Chemical Genomics.
NALP1 yeast inh: inhibitors of NALP1 inflammasome in yeast; S. cerevisiae NALP1/ASC/caspase-1 growth, X-gal OD620, 72 h; inhibition, % at 10 µM; 280,000 compounds, 0.61% hits; AID 2071; in the data active means inhibition mostly above about 24%, no sharp cut-off; inactive means mostly below about 32%
tim10-1 inh: inhibits growth of tim10-1 mutant yeast; S. cerevisiae tim10-1 ts strain growth, BacTiter-Glo, 24 h; inhibition, % at 20 µM; 330,000 compounds, 2.2% hits;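 active means inhibition of at least 40%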;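 further: mutant grown at 25 °C; 0% = DMSO wells with yeast and 100% = wells holding no yeast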
NLRP3 yeast inh: NALP3 inhibition in yeast; Yeast reconstituted NLRP3/ASC/caspase-1, beta-gal luminescence, 24 h; inhibition, % at 10 µM; 330,000 compounds, 0.39% hits;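 active means inhibition of 50% or more; inactive means inhibition below 50%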;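 further: plate controls were induced DMSO wells for no effect and uninduced yeast grown without galactose for full effect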
tim23-1 inh: inhibits growth of tim23-1 mutant yeast. inhibition, % at 20 µM. AID 463212. 330,000 compounds, 1.3% hits. S. cerevisiae tim23-1 growth, BacTiter-Glo luminescence, 24 h;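 active means growth inhibition of the mutant yeast at or above 50%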;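 further: temperature-sensitive mutant grown at 25 °C; plate controls were DMSO-treated mutant yeast for no effect and medium wells lacking yeast for full effect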
TIM10 inh: TIM10 yeast growth inhibition; S. cerevisiae TIM10 strain growth, BacTiter-Glo luminescence, 24 h; inhibition, % at 10 µM; 330,000 compounds, 1.4% hits; AID 463195;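 active means inhibition of 40% or more at the single tested concentration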;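 further: wild-type TIM10 isogenic control strain grown at permissive 25 °C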
tim10-1 confirm: tim10-1 yeast growth inhibition, confirmed; 7,400 compounds, 56% hits; S. cerevisiae tim10-1 ts strain growth, BacTiter-Glo, 24 h; inhibition, % at 20 µM; AID 463213; shares compounds with tim10-1 inh;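 active means inhibition of yeast growth at or above a set limit in either of two repeat tests at 20 µM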;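 further: tim10-1 mutant grown at permissive 25 °C to find synthetic lethal compounds; 0% = DMSO yeast wells and 100% = medium wells without yeast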
The depositor's hits bear a star. Rows were chosen to be rich in hits. Some 4.1% of all compounds tested hit in one or more screens of this group.

For CCn1nnc2cc(C(=O)NCCc3ccccc3F)ccc21 the results were NALP1 yeast inh 4, tim10-1 inh 10, NLRP3 yeast inh 27, tim23-1 inh 5 and TIM10 inh -1.
For COc1ccc2cc1Oc1ccc(cc1)CC1c3c(cc(OC)c4c3Oc3cc5c(cc3O4)CCNC5C2)CCN1C (stereo not given) the results were tim10-1 inh -18, NLRP3 yeast inh 34, tim23-1 inh -23 and TIM10 inh -14.
For CCc1ccccc1NC(=O)Cn1nc(C(F)(F)F)cc1C1CC1 the results were NALP1 yeast inh 6, tim10-1 inh 18, NLRP3 yeast inh 10, tim23-1 inh 10 and TIM10 inh 18.
CN(CC(=O)Nc1ccc(F)c(F)c1F)C(=O)C1=NN(c2ccccc2)C(=O)CC1 was read as tim10-1 inh -9, NLRP3 yeast inh 23, tim23-1 inh -9 and TIM10 inh 3.
`CCC(C)C(=O)Nc1ccc(OC)cc1OC` (stereo not given) gave NALP1 yeast inh 8, tim10-1 inh 15, NLRP3 yeast inh 19, tim23-1 inh -4 and TIM10 inh -16.
For COc1ccccc1N1CCN(C(=O)c2ccc3nc[nH]c3c2)CC1 the results were NALP1 yeast inh 26, tim10-1 inh 18, NLRP3 yeast inh 3, tim23-1 inh 9 and TIM10 inh 3.
`O=C(O)CCS(=O)(=O)c1nc(-c2cccs2)cc(C(F)(F)F)n1` gave NALP1 yeast inh -18, tim10-1 inh 26, NLRP3 yeast inh -2, tim23-1 inh 26 and TIM10 inh 29.
`COc1ccc(N(CC(=O)Nc2ccc(C)c(C)c2)S(=O)(=O)c2c(C)noc2C)cc1` gave NALP1 yeast inh 21, tim10-1 inh 45*, NLRP3 yeast inh -8, tim23-1 inh 44, TIM10 inh 13 and tim10-1 confirm 8.
`CCn1c(-c2cc(-c3cccc(OC)c3)nc3ccccc23)n[nH]c1=S` gave NALP1 yeast inh 25, tim10-1 inh 43*, NLRP3 yeast inh 33, tim23-1 inh 39, TIM10 inh 37 and tim10-1 confirm 23.
Screening O=C(CN1CCC(n2nnc3cc(F)ccc32)CC1)Nc1ccc2c(c1)CCC2 returned NALP1 yeast inh 35, tim10-1 inh 47*, NLRP3 yeast inh 17, tim23-1 inh 17, TIM10 inh 14 and tim10-1 confirm 22.
Screening O=C1CCN(Cc2ccccc2)C=C1c1ccc(Cl)cc1 returned tim10-1 inh 18, NLRP3 yeast inh 9, tim23-1 inh 43 and TIM10 inh 19.
Screening Cc1ccc(C)c(NC(=S)NCc2ccccc2)c1 returned NALP1 yeast inh -24, tim10-1 inh 10, NLRP3 yeast inh 12, tim23-1 inh 31 and TIM10 inh -1.
`Cc1ccsc1C(=O)N/N=C/c1ccc2c(c1)OCO2` gave NALP1 yeast inh 18, tim10-1 inh -8, NLRP3 yeast inh 10, tim23-1 inh 34 and TIM10 inh 21.
Screening COC(=O)c1ccc(NC(=S)NC(=O)C2CCC2)cc1 returned NALP1 yeast inh 5, tim10-1 inh 35, NLRP3 yeast inh 21, tim23-1 inh 50 and TIM10 inh 22.
Screening Cc1c(C(=O)c2ccc(N(C)C)cc2)c2ccccn2c1CCC#N returned NALP1 yeast inh 16, tim10-1 inh 40*, NLRP3 yeast inh 23, tim23-1 inh 16, TIM10 inh 20 and tim10-1 confirm 12.
Screening Cn1c(N2CCCC2)nc2c1c(=O)[nH]c(=O)n2C returned NALP1 yeast inh -3, tim10-1 inh -5, NLRP3 yeast inh 12, tim23-1 inh -7 and TIM10 inh 2.
`Cc1noc(C)c1COc1ccccc1C(=O)N(C)Cc1ccc(C(C)(C)C)cc1` gave tim10-1 inh 42*, NLRP3 yeast inh -2, tim23-1 inh 49, TIM10 inh 17 and tim10-1 confirm 20.
CN(C)S(=O)(=O)c1cccc(NC(=O)COc2cccc3ccccc23)c1 was read as tim10-1 inh 41*, NLRP3 yeast inh 7, tim23-1 inh 30, TIM10 inh 16 and tim10-1 confirm 33*.
For O=C(O)CSc1cc(NS(=O)(=O)c2ccc(Cl)cc2)c2ccccc2c1O the results were NALP1 yeast inh 0.
`CN(C)CC/C=C1/c2cc(F)ccc2Sc2ccc(Cl)cc21` gave tim10-1 inh 15, NLRP3 yeast inh 36, tim23-1 inh 4 and TIM10 inh 21.
`Cc1ccc(S(=O)(=O)/N=C(\N)Nc2nc(C)c3ccccc3n2)cc1` gave NALP1 yeast inh 18, tim10-1 inh 45*, NLRP3 yeast inh 7, tim23-1 inh 31, TIM10 inh 7 and tim10-1 confirm 10.
Screening COc1ccc(-c2cc(C3CC3)nc(N)c2C#N)cc1 returned NALP1 yeast inh 12, tim10-1 inh 27, NLRP3 yeast inh -7, tim23-1 inh 24 and TIM10 inh 22.
For CCC1CCCCN1c1nc(-c2ccncc2)nc2ccccc12 (stereo not given) the results were NALP1 yeast inh 0, tim10-1 inh 50*, NLRP3 yeast inh 1, tim23-1 inh 43, TIM10 inh 27 and tim10-1 confirm 38*.
`CCn1c(C)nc2cc(C(=O)NN=Cc3ccc([N+](=O)[O-])cc3)ccc21` gave tim10-1 inh -1, NLRP3 yeast inh 3, tim23-1 inh -9 and TIM10 inh -4.
For C/C(CC(=O)Nc1ccc(Cl)c(C(F)(F)F)c1)=N\NC(=O)c1cnccn1 the results were NALP1 yeast inh 10, tim10-1 inh 49*, NLRP3 yeast inh 4, tim23-1 inh 34, TIM10 inh 17 and tim10-1 confirm 25.
Screening CN1CCN(c2ccc(NC(=S)NC(=O)c3cccc4c(Br)cccc34)cc2)CC1 returned NALP1 yeast inh 8, tim10-1 inh 47*, NLRP3 yeast inh 42, tim23-1 inh -3, TIM10 inh -1 and tim10-1 confirm -84.
CC(=O)c1ccc(OCc2cc(C(=O)N3CCC(c4ccncc4)CC3)no2)cc1 was read as NALP1 yeast inh 9, tim10-1 inh 44*, NLRP3 yeast inh 17, tim23-1 inh 1, TIM10 inh 5 and tim10-1 confirm -39.
CC1CCN(c2c([N+](=O)[O-])nn(-c3ccc4c(c3)OCCO4)[n+]2[O-])CC1 was read as NALP1 yeast inh 5, tim10-1 inh 44*, NLRP3 yeast inh 23, tim23-1 inh 38, TIM10 inh 22 and tim10-1 confirm 29.
`Cn1c2ccccc2c(=O)c2c(=O)n(C3CCCCCC3)c(C3CCCCC3)nc21` gave NALP1 yeast inh 45.
Screening Cc1sc2ncnc(N3CCCCC3C)c2c1C (stereo not given) returned NALP1 yeast inh -1, tim10-1 inh 42*, NLRP3 yeast inh 23, tim23-1 inh 28, TIM10 inh 6 and tim10-1 confirm 22.
